In the supplement of paper PMC3724861:
Many of the other results were omitted from the sample, so hits are more common in it than they were. How many sequences the whole screen found active is unknown.

Each sequence was assayed on T1, Caupolican (Caup) homeodomain DNA-binding domain (assay: PBM E-score (8-mer, recovered from the published 9-mer minima) (E-score (dimensionless, -0.5 to 0.5)); Drosophila protein; higher = stronger relative binding preference, active = 0.31 or more).
T1 sequence: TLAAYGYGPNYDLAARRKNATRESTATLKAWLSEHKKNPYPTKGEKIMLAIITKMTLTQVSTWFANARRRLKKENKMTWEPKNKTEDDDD
Summary of the method: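 Caup's homeodomain DNA-binding domain (residues 214-303) was made by in vitro transcription and translation and applied at 100 nM to custom-designed protein binding microarrays. Each value is an enrichment score that gives relative binding preference for a short DNA word, with higher meaning stronger. The 8-mer values were recovered from published 9-mer scores, each of which was the minimum of its two constituent 8-mer scores. A cutoff of 0.31 marks candidate sites.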

PBM E-score, inactive:
GCCCTGCA -0.173
ATTGTCCA 0.1
AGGTAACC -0.0119
AGGTGTAA 0.2
ACTACACC 0.281
GTATAAGA 0.112
AAGTAGTC 0.159
CAAGCCCC -0.174
ACCGTGCA 0.00395
ATAGCCAT 0.0738
AGGTTACC -0.0352
AGCTTGTG -0.0301
GCTGCGGA -0.178
CCCATGCA -0.119
AACTCGGG -0.0964
CTTCAGTC -0.0898
CGTATCAC 0.101
ACATGGTC 0.285
CCGAGGGC -0.267
CTACATCC 0.189
AATTACAC 0.299
CGTAAATC -0.00723
CGATAACA 0.244
CTGTGTTA 0.259
GGGTACAC 0.14
AAACTTTC -0.0217
GCAACTAC 0.0804
ATCTCTGG -0.00282
GCACATAA 0.0651
ACATATAC 0.291
CAAGTGGG -0.0243
CTTGGGTA -0.0204
GGGTCAAA -0.108
ATGTGTTC 0.266
CCTACATC 0.144
GATCGGCA -0.0784
AGCTGAGG -0.169
CGTGTTAC 0.282
ACATGCCT 0.254
CGCGATCC -0.0878
CGTGTGTA 0.283
CATGAAGA 0.0832
CGTGTAGA 0.29
ACAAGGAA 0.247
GCCATGAC -0.0484
CCTGTTCG 0.0935
CGACATTA 0.202
ATACACAC 0.256
CATGACAG 0.151
CGTGAACA 0.206
ACGTTACA 0.282
CTCACATA 0.149
ACCTACCC -0.14
CACGTGTC 0.266
AATTACTA 0.179
ACGCCTAA 0.0349
GTCTGTTA 0.161
CTGTACTC 0.082
GATAATCA 0.0651
AGACAACG 0.231
GTGTAAGA 0.224
TGCGCTAA 0.0295
ACGTATCG 0.15
TATTGTCA 0.225
ATCGACGG -0.105
AACGATGC -0.051
ATGTAAGG 0.303
ACCATGCA 0.0966
CCCGCTAA -0.182
CCTGGCTA -0.0965
ATAGTTCC -0.029
AAGTTTGC 0.0221
CTACTACA 0.305
GATGTGCC -0.0456
GACTAGGC -0.0927
CTATTGAA 0.0499
AAATGTCT 0.106
CTTGCGCA -0.0025
GATCTCGC -0.112
AAACACTA 0.193
GATGCCAA -0.0306
ATGCGGGA -0.0659
CTCACCCC -0.125
CTTTGACA 0.223
AACTACAG 0.177
AAAAGCCT -0.0858
ACCTGCAA -0.023
CCCACAGG -0.142
AAAGTTTG 0.0257
TGGGGGAA -0.237
TAGCACAA 0.0785
GCGAGAGA -0.0945
GAGTTACA 0.215
TAACTTCA 0.137
GAACATTA 0.219
ATACGATA 0.186
CCGTTCTC -0.0675
ATCTTCTG -0.0212
GATGTCCA 0.195
GTGTTAAC 0.259
ATGTGTCA 0.297
ACGTGTTC 0.279
GTTGAGTA 0.128
AGTCGTCC -0.0214
CCTGTTAG 0.114
GCTAGGCC -0.238
CCTTAAGG -0.154
GCAACGCC -0.0458
CGCCCCAG -0.238
GCCTCACC -0.232
ACGTGGTA 0.132
GGCAAGTA 0.101
CCGGTAAC -0.0103
AGTTGTAA 0.279
ACACATGA 0.265
CGTACAAA 0.18

PBM E-score, active:
ACATGATG 0.351
CATGTTAC 0.42
ATGGTACA 0.32
AATGTAAA 0.323
GATAACAA 0.32
GTGTAATA 0.315
CGAACATA 0.343
CTAGTACA 0.337
GATTACAA 0.314
GTTGTATA 0.347
GACATGCA 0.394
ACAACACA ≥ 0.395
GTAACATA 0.345
ACTACAAC 0.363
ATATGTAC 0.387
GTAGTACA 0.346
CCGTGTTA 0.321
ACAAATGT ≥ 0.311
ATGACATG 0.422
ATGTTATC 0.351
GGTGTACA 0.327
GGCTTGTA 0.312
AACACGTG ≥ 0.351
AACATAAC 0.318
GACAAGAC 0.325
AAACATAA 0.321
ATGTTTTC 0.33
TATATACA 0.355
ATATGTTA 0.338
ACGATGTA 0.36
